This is a sample that favours compounds with a hit; in the whole collection about 5.2% have one here.
Tau fluor counter – counter-screen for tau fibril formation inhibitors. AID 1463. hit rate 0.93% among 280,000. Potency, µM (highest dose often 57.7 µM), for the others: at the top dose activity change, negative = decrease. tau K18 P301L Alexa594 fluorescence, heparin fibrillization; note: potency is the fitted concentration of half-maximal effect; nearly all actives have a fitted effect of over 55% in size
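Human K18 P301L tau (15 uM unlabeled plus 0.24 uM Alexa 594-labeled, final) in 100 mM sodium acetate pH 7 was mixed with compound and 20 uM heparin and incubated 6 hr at 37 C.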
Tau fibril ThT – blocks human tau fibril formation measured by thioflavin T | recombinant tau K18 P301L (four-repeat tau fragment), heparin-induced fibrillization, ThT fluorescence | Potency, µM (highest dose often 57.4 µM), inactives show at the top dose activity, negative = inhibition, hits mostly inhibitors | hit rate 2.1% among 270,000 | AID 1460; note: potency is the fitted concentration of half-maximal effect; nearly all actives have a fitted effect of over 55% in size
Target sequence (P10636 561-689 P618L limits assumed): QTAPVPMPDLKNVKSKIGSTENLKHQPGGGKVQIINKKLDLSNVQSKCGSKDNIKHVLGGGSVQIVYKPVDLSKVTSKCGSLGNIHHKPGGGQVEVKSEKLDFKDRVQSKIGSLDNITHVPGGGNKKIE
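Heparin-induced fibrillization of the P301L-mutant K18 repeat-domain fragment of human tau was followed by ThT binding in quantitative high-throughput format.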
Sfp PPTase inh – inhibitors of Bacillus subtilis Sfp phosphopantetheinyl transferase. Potency, µM, without a hit: largest response in the series, negative = inhibition, actives largely listed as inhibitors. hit rate 3.5% among 310,000. AID 1490. Biochemical Sfp PPTase activity, qHTS. Q9F4F7;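 note: the enzyme is Sfp with the accession as filed and its product quenches rhodamine fluorescence; potency is the fitted concentration of half-maximal effect; 0% = enzyme reaction without inhibitor and -100% = no enzyme wells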
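Compounds were incubated with enzyme (final 15 nM) for 15 min at room temperature before substrate addition started the reaction. Fluorescence at 525 nm excitation, 598 nm emission was recorded immediately and after 30 minutes.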
Tau fibril FP – inhibitors of human tau fibril formation | P10636 | K18 P301L tau heparin fibrillization, Alexa594 FP, 6 h | Potency, µM (series often up to 57.7 µM), without a hit: top-dose activity, negative = inhibition, most hits filed as inhibitors | hit rate 0.39% among 280,000 | AID 1468; note: potency is the fitted concentration of half-maximal effect; nearly all actives have a fitted effect of over 55% in size
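Quantitative HTS format: compounds meet 15 uM recombinant K18 P301L tau and Alexa 594-tau tracer in 100 mM sodium acetate pH 7; 20 uM heparin triggers fibrillization at 37 C over 6 hr; FP gives the signal.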
Coupling enz – counter-screen for Giardia aldolase inhibitors: coupling enzyme system; coupling enzyme system counterscreen, AmpLite Red fluorescence; activity change, negative = inhibition, % at 58.2 µM, hits read low; hit rate 0.67% among 290,000; AID 2472; in the data active = activity change below about -30%
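Counterscreen of the coupled detection system alone, without aldolase: glyceraldehyde-3-phosphate coupling enzymes plus AmpLite Red readout. Compounds at 57.5 uM final, 10 min RT preincubation, 20 min RT reaction, fluorescence 525/598 nm.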
* = called active by the depositor; [ ] = another dose, or the depositor's remark. Unless noted, calls come from the whole dose curve; as a rule, active = well fitted curve in the direction sought with a large enough effect; inconclusive = small, poorly fitted or top-dose-only effect, or another doubt; inactive = no such curve, though single readings can be large; an effect the other way counts as inactive or inconclusive. Unless noted, % is set by controls: 0 for no effect and ±100 for the full control effect.

Screening O=C1CCCC2[C@@H]3CCC[N@+]4([O-])CCC[C@H](CN12)C34 (stereo partly drawn) returned Tau fluor counter -5%, Tau fibril ThT -7%, Sfp PPTase inh -10%, Tau fibril FP inconclusive and Coupling enz 3.
CCn1c(=O)c2c(nc3n2CCN3c2ccc(OC)cc2)n(C)c1=O was read as Tau fluor counter -15%, Tau fibril ThT inconclusive and Tau fibril FP -4%.
COc1cccc(N2CCN(C(=S)NCCc3ccccc3)CC2)c1 was read as Tau fluor counter -29%, Tau fibril ThT inconclusive, Sfp PPTase inh 12%, Tau fibril FP 6% and Coupling enz -2.
`COc1ccccc1CN1CCCC2(CCN(S(=O)(=O)c3ccccc3)CC2)C1` gave Sfp PPTase inh 13% and Coupling enz 1.
Screening COc1ccc(-c2noc(CCC(=O)O)n2)cc1 returned Tau fluor counter -7%, Tau fibril ThT -1%, Sfp PPTase inh 4%, Tau fibril FP -7% and Coupling enz 3.
Screening Cc1cccc(-n2ncc(C(=O)NCc3ccco3)c2C2CCN(C(=O)OC(C)(C)C)CC2)c1 returned Tau fluor counter -17%, Tau fibril ThT inconclusive and Tau fibril FP 2%.
Screening O=C(NCCO)Nc1ccc2nsnc2c1 returned Tau fluor counter 6%, Tau fibril ThT 4%, Sfp PPTase inh 11%, Tau fibril FP -4% and Coupling enz -4.
O=c1c2ccccc2sn1-c1cc(S(=O)(=O)N2CCOCC2)ccc1N1CCCC1 was read as Tau fluor counter -27%, Tau fibril ThT 25µM*, Sfp PPTase inh 0.2µM*, Tau fibril FP 32µM* and Coupling enz 2.
Screening COc1ccccc1NC(=O)CCN1C(=O)/C(=C\c2cc(OC)c(OC)c(OC)c2)SC1=S returned Sfp PPTase inh 56µM*.
`COc1ccccc1-c1cc(C(=O)NC2CCN(C)CC2)c2ccc(Cl)c(C)c2n1` gave Sfp PPTase inh 56µM* and Coupling enz 4.
Screening Cc1cc(C)nc(SCC(=O)c2ccc(C)c(C)c2)n1 returned Sfp PPTase inh -9% and Coupling enz -1.
For Cc1cccc(CSc2nnc(-c3ccco3)o2)c1 the results were Tau fluor counter -19%, Tau fibril ThT -10%, Sfp PPTase inh 28µM*, Tau fibril FP -10% and Coupling enz -1.
For CCCCOc1ccc(C(=O)N2CCN(CCc3ccncc3)CC2)cc1 the results were Tau fluor counter 1%, Tau fibril ThT 1% and Tau fibril FP -9%.
For O=C(COc1ccc([N+](=O)[O-])cc1)N/N=C/c1cc([N+](=O)[O-])ccc1N1CCOCC1 the results were Tau fluor counter -26%, Tau fibril ThT 4µM*, Sfp PPTase inh 5%, Tau fibril FP -3% and Coupling enz 0.
Cn1c(SCc2nc3ccccc3s2)nnc1-c1cccs1 was read as Tau fluor counter -1%, Tau fibril ThT -14%, Sfp PPTase inh 56µM*, Tau fibril FP 3% and Coupling enz 1.
`CCN1/C(=C/C=C/c2oc3ccc(-c4ccccc4)cc3[n+]2CC)Oc2ccc(-c3ccccc3)cc21` gave Tau fluor counter 4µM*[fluorescent], Tau fibril ThT inconclusive, Sfp PPTase inh 11µM*, Tau fibril FP inconclusive and Coupling enz -1.
`COc1cccc(CCNC(=O)Cn2c(-c3cccs3)cc3ccccc32)c1` gave Tau fluor counter -26%, Tau fibril ThT -6% and Tau fibril FP -3%.
For COCCn1c(=O)cnc2cnc(N3CCN(C)CC3)nc21 the results were Sfp PPTase inh -6% and Coupling enz 1.
Cc1cccc(CNC(=O)CCCN2C(=O)c3cccnc3Oc3ccccc32)c1 was read as Tau fluor counter -9%, Tau fibril ThT -6% and Tau fibril FP -5%.
Screening COc1ccc(NCc2cc3cc(OC)ccc3[nH]c2=O)cc1 returned Tau fluor counter -25%, Tau fibril ThT 7.9µM*, Sfp PPTase inh -3%, Tau fibril FP -4% and Coupling enz -20.
Screening COc1ccc2[nH]c(=O)c3c(c2c1)OC(C)(C)C=C3 returned Tau fluor counter -18%, Tau fibril ThT -10%, Sfp PPTase inh -20%, Tau fibril FP -6% and Coupling enz -19.
Screening CNC(=S)NCCCCc1cnc[nH]1 returned Sfp PPTase inh inconclusive and Coupling enz 0.
For CC1=NOC(=O)/C1=C\c1ccc(-c2cccc(Cl)c2)o1 the results were Tau fluor counter inconclusive, Tau fibril ThT 16µM*, Sfp PPTase inh 20µM*, Tau fibril FP 3% and Coupling enz 4.
For CC(C)(C)C(=O)Nc1nc(=S)ss1 the results were Tau fluor counter -11%, Tau fibril ThT inconclusive, Sfp PPTase inh 22µM*, Tau fibril FP inconclusive and Coupling enz 4.
Nc1nonc1-c1nc2ccccc2n1CC(=O)N/N=C/c1ccc(-c2cccc(C(=O)O)c2)o1 was read as Tau fluor counter -10%, Tau fibril ThT inconclusive, Sfp PPTase inh 1µM*, Tau fibril FP -11% and Coupling enz 3.
For Cc1nc2ncccn2c1-c1csc(Nc2ccc(O)cc2)n1 the results were Tau fluor counter inconclusive, Tau fibril ThT 10µM*, Sfp PPTase inh inconclusive, Tau fibril FP 7% and Coupling enz -2.
Screening Cc1ccccc1NC1=C/C(=N\S(=O)(=O)c2ccc(C(=O)O)cc2)c2ccccc2C1=O returned Sfp PPTase inh -28% and Coupling enz -44*.
`Nc1ccc(S(=O)(=O)NC2(C(F)(F)F)NC(=O)N(c3cccc(Cl)c3)C2=O)cc1` (stereo not drawn) gave Tau fluor counter 1%, Tau fibril ThT 3% and Tau fibril FP 4%.
`COc1ccc(C2=Nn3c(nnc3-c3ccccc3O)SC2)cc1OC` gave Sfp PPTase inh 45µM* and Coupling enz 5.
For NC1=NCC2c3ccccc3Cc3ccccc3N12 (stereo not drawn) the results were Sfp PPTase inh 20% and Coupling enz 3.
`Cc1ncc(CO)c2c1Oc1nc(-c3ccc(F)cc3)nc(SCC(=O)N3CCCCC3)c1C2` gave Tau fluor counter -5%, Tau fibril ThT inconclusive and Tau fibril FP 8%.
For CCN(CC)C(=O)c1sc(NC(=O)c2cc(-c3ccc(C)s3)nc3ccccc23)c(C(=O)OC)c1C the results were Tau fluor counter -28%, Tau fibril ThT -20%, Sfp PPTase inh 13µM*, Tau fibril FP -8% and Coupling enz -3.

Screening data: PubChem, National Center for Advancing Translational Sciences (NCATS)
